Assay results from PubChem BioAssay.
The source made the active and inactive calls. Unless noted, no rule for the calls is given here.

What was measured:
[1] = resazurin metabolic signal in HepG2 cells – cell-based, resazurin fluorescence, 24 h, PK04 Diversity Set, profiling panel (AID 1172); settings: HepG2 viability, higher = more signal; also: test concentration not given here
[2] = budding yeast growth changes without added modifier – OD600, strain BY4716, 24 h, basal condition, primary screen (AID 1173); settings: S. cerevisiae BY4716 growth, OD600, 24 h; higher = more signal, called active from +8 up or from −8 down
[3] = viability profiling in MM1S myeloma cells – cell-based, resazurin fluorescence, basal, 24 h, PK04 Diversity Set, profiling panel (AID 1174); settings: higher = more signal, called active from +8 up or from −8 down;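 also: MM1S multiple myeloma cell line; test concentration not given here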
[4] = target: Dihydroorotate dehydrogenase (quinone), mitochondrial (Plasmodium falciparum (isolate 3D7)) (UniProt Q08210); assay: inhibition of P. falciparum DHODH – biochemical, C-terminal His tag, absorbance 600 nm, primary screen (AID 1175); settings: PfDHODH enzyme, DCIP absorbance 600 nm; higher = more signal, called active from +8 up or from −8 down;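 also: recombinant parasite enzyme with a five histidine tag at its C terminus; test concentration not given here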
[5] = inhibition of PAO1 biofilm formation – strain PAO1, LB-PBS medium, absorbance 600 nm, primary screen (AID 1176); also: test concentration not given here; settings: P. aeruginosa PAO1 growth/biofilm, A600, 12 h; higher = more signal
[6] = growth modulation of vineyard yeast isolate – strain RM11-1a, OD600, basal, 24 h, primary screen (AID 1177);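 also: cultures grown under basal conditions with no added stressor; test concentration not given here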; settings: S. cerevisiae RM11-1a growth, OD600, 24 h; higher = more signal, called active from +8 up or from −8 down
[7] = growth of efflux-deficient E. coli DRC39 – strain DRC39, OD650, 24 h, E. coli filamentation inducers, primary screen (AID 1178);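 also: growth measured as culture turbidity by optical density at 650 nm; test concentration not given here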; settings: E. coli DRC39 acrAB, higher = more signal, called active from +8 up or from −8 down
[8] = growth of efflux-deficient E. coli DRC39 – strain DRC39, OD650, 48 h, E. coli filamentation inducers, primary screen (AID 1179);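 also: screen aims at cell division blockers that make cells filament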; settings: E. coli DRC39 delta-acrAB growth, higher = more signal, called active from +8 up or from −8 down
[9] = viability profiling in RPMI8226 myeloma cells – cell-based, resazurin fluorescence, basal, 24 h, PK04 Diversity Set, profiling panel (AID 1180); settings: higher = more signal;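 also: RPMI8826 multiple myeloma cell line at 5000 cells per well; test concentration not given here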
[10] = target: E3 ubiquitin-protein ligase XIAP (Homo sapiens) (UniProt P98170); assay: small molecules binding XIAP protein – biophysical, small-molecule microarray, fluorescence 635 nm, primary screen (AID 1181); settings: higher = more signal;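 also: score merges 667 nm emission and signal to noise over triplicate slides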
Sequence of E3 ubiquitin-protein ligase XIAP (Homo sapiens) (P98170 whole entry, looked up): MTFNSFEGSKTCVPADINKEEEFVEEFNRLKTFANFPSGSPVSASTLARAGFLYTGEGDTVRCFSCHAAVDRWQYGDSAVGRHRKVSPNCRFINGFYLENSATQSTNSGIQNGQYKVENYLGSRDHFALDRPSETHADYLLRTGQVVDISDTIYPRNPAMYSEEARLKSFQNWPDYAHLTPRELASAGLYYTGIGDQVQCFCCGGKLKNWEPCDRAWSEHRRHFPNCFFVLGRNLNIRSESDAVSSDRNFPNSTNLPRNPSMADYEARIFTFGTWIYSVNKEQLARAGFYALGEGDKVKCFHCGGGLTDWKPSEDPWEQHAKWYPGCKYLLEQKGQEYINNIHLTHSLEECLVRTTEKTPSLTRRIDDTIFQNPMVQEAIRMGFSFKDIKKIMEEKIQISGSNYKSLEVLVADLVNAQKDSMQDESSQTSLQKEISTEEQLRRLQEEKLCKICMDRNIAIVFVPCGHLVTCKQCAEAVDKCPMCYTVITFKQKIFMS

Sequence of Dihydroorotate dehydrogenase (quinone), mitochondrial (Plasmodium falciparum (isolate 3D7)) (Q08210 whole entry, looked up): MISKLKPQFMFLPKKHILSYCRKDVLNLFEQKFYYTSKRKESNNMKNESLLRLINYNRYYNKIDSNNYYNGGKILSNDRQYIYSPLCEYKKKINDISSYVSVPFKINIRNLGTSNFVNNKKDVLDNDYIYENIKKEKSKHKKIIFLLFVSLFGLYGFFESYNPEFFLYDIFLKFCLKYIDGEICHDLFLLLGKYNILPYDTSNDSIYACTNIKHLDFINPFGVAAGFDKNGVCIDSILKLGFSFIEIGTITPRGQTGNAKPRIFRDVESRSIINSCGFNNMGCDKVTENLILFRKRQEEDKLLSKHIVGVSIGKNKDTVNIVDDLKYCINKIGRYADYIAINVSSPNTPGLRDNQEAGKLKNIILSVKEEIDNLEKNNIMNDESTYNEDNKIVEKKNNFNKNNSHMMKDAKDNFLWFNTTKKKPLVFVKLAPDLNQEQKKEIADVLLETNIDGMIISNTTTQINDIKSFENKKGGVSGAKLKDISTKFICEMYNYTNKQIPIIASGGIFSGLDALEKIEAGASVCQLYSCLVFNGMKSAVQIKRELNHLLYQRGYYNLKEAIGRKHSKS

Row | Structure (SMILES) | z-score [1] | z-score [2] | z-score [3] | composite z-score [4] | z-score [5] | z-score [6] | z-score [7] | z-score [8] | z-score [9] | composite z-score [10]
1 | CCc1cc2c(nc1CC)CCN(CCC(C)=NOC(C)CN1CCCCc3nc(C)c(C)cc31)C2 (stereo not given) | 0.465 | -1.61 (inactive) | 0.0376 (inactive) | 0.0164 (inactive) | 0.417 (inactive) | 1.18 (inactive) | -0.148 (inactive) | -1.83 (inactive) | 0.825 | -0.02
2 | CCOC(=O)[C@H](Cc1ccccc1)NC(=O)CCC1CC(OC(=O)NCc2cccc3ccccc23)CC2(CCCC(COC(=O)NCCc3ccc(Cl)cc3)O2)O1 (stereo not given in full) | 0.723 | -1.24 (inactive) | 0.768 (inactive) | -0.617 (inactive) | 0.32 (inactive) | -0.424 (inactive) | -0.178 (inactive) | -0.907 (inactive) | 1.45 | 0.165
3 | COc1ccc(COC(=O)NN=C2C[C@@H](O)[C@@H](O)[C@@H]3[C@@H]4C(=O)N([C@@H](C)c5ccccc5)C(=O)[C@@H]4CC[C@H]23)cc1 | 0.453 | -0.111 (inactive) | 0.334 (inactive) | -0.308 (inactive) | 0.683 (inactive) | -0.677 (inactive) | -0.267 (inactive) | 0.197 (inactive) | 0.818 | 0.0193
4 | C=CC[C@@H]1C=C[C@H](Oc2ccc(C)cc2)[C@@H](COC(=O)NCc2cccc3ccccc23)O1 | 1.08 | -0.469 (inactive) | 0.841 (inactive) | 0.438 (inactive) | 0.119 (inactive) | 0.74 (inactive) | -0.899 (inactive) | -0.629 (inactive) | 0.901 | -0.0559
5 | COC(=O)[C@H](C)NC(=O)CCC1CC(OC(=O)NCc2ccc3c(c2)OCO3)CC2(CCCC(COC(=O)NCCCN3CCCC3=O)O2)O1 (stereo not given in full) | 0.161 | 0.58 (inactive) | -0.0358 (inactive) | 0.184 (inactive) | 0.226 (inactive) | 1.04 (inactive) | 0.7 (inactive) | -0.028 (inactive) | 0.0805 | -0.245
6 | O=C1C[C@H](c2ccccc2)[C@H](c2ccc(Br)cc2)O1 | -0.598 | -8.77 (active) | -0.118 (inactive) | -1.24 (inactive) | 0.605 (inactive) | -2.74 (inactive) | 0.358 (inactive) | -1.67 (inactive) | 0.0497 | -0.0438
7 | CCOC(=O)CCN1C(=O)[C@H]2[C@H]3[C@H](O)[C@H](O)CC(=NOCC=C(C)CCC=C(C)C)[C@H]3CC[C@H]2C1=O | -0.51 | 0.398 (inactive) | -0.524 (inactive) | -0.0222 (inactive) | 0.128 (inactive) | 0.0725 (inactive) | 0.614 (inactive) | 0.846 (inactive) | -0.764 | 0.0223
8 | CO[C@H]1COC(=O)CC=C[C@@H](C)COC(=O)[C@H]2CCCN2C(=O)CC=C[C@H]1C | -0.3 | -0.872 (inactive) | -0.0093 (inactive) | 0.119 (inactive) | 0.246 (inactive) | 0.473 (inactive) | 1.14 (inactive) | 0.745 (inactive) | -0.258 | 0.0595
9 | COC(=O)[C@@H]1CC[C@H](C)[C@@H](c2ccc(Br)cc2)N1C[C@@H](O)CN=[N+]=[N-] | -0.36 | -11.9 (active) | 0.506 (inactive) | -3.04 (inactive) | 0.733 (inactive) | -0.492 (inactive) | -1.47 (inactive) | -2.14 (inactive) | -0.0718 | -0.0118
10 | CC(=O)OC[C@H]1O[C@H](CC=NO[C@H](C)c2cn([C@@H]3COC[C@H]3O)nn2)C=C[C@@H]1OC(C)=O | -0.648 | -0.199 (inactive) | 0.134 (inactive) | -1.64 (inactive) | 0.441 (inactive) | -1.9 (inactive) | -0.716 (inactive) | -0.743 (inactive) | 0.0142 | -0.0447
11 | CC(=O)OC[C@H]1O[C@H](CC=NOC(C)CN2CCCCc3nc(C)c(C)cc32)C=C[C@@H]1OC(C)=O (stereo not given in full) | 0.351 | 0.515 (inactive) | 0.535 (inactive) | -0.582 (inactive) | -0.266 (inactive) | 0.575 (inactive) | 0.132 (inactive) | -0.269 (inactive) | 0.46 | 0.23
12 | CCCC[C@H]1CN2[C@@H](CC[C@@H](C)[C@@H]2c2ccc(Br)cc2)C(=O)O1 | 0.314 | -2.36 (inactive) | 1.05 (inactive) | -0.355 (inactive) | -0.515 (inactive) | 0.0621 (inactive) | -0.959 (inactive) | -0.985 (inactive) | 0.919 | 0.127
13 | C=CC[C@@H]1C=C[C@H](ON=C(C)CCN2CCCc3nc(C)c(C)cc32)[C@@H](CO)O1 | 0.394 | 0.529 (inactive) | -0.0956 (inactive) | -0.267 (inactive) | 0.936 (inactive) | 0.662 (inactive) | 0.382 (inactive) | -0.0088 (inactive) | -0.0021 | 1.07
14 | C#CCCCON=C1[C@H]2CCn3c(=O)n(Cc4cc5c(cc4Cl)OCO5)c(=O)n3[C@H]2[C@H](O)[C@@H]2O[C@H]12 | -0.242 | 0.606 (inactive) | -0.16 (inactive) | 0.605 (inactive) | -0.106 (inactive) | 0.432 (inactive) | 0.313 (inactive) | -0.506 (inactive) | 0.0334 | -0.168
15 | CC(C)=CCCC(C)=CCON=C1C[C@@H](O)[C@@H](O)[C@@H]2[C@@H]3C(=O)N(C4CCCCC4)C(=O)[C@@H]3CC[C@H]12 | -0.346 | -0.339 (inactive) | -2.69 (inactive) | 0.235 (inactive) | -0.437 (inactive) | 0.577 (inactive) | 0.354 (inactive) | 0.683 (inactive) | -1.7 | -0.111
16 | COc1ccc(O[C@H]2C=C[C@@H](c3ccccc3)O[C@@H]2CON=C2c3cc(OC)ccc3O[C@H](c3cccc(OC)c3)[C@H]2O)cc1 | -0.568 | 0.311 (inactive) | -0.89 (inactive) | 0.586 (inactive) | 1.53 (inactive) | 0.041 (inactive) | 0.779 (inactive) | -0.824 (inactive) | -0.387 | -0.206
17 | CO[C@@H]1C=CCC(=O)N[C@@H](C)C(=O)OC[C@@H](OC)[C@H](C)C=CCC(=O)OC[C@H]1C | -0.103 | -0.615 (inactive) | 0.697 (inactive) | -0.765 (inactive) | -0.507 (inactive) | -0.718 (inactive) | 0.267 (inactive) | -0.42 (inactive) | 0.103 | -0.169
18 | COC(=O)[C@H](C)NC(=O)CCC1CC(OC(=O)NCCc2ccc(F)cc2)CC2(CCCC(COC(=O)NCCOc3ccccc3)O2)O1 (stereo not given in full) | 0.0903 | 0.338 (inactive) | 0.177 (inactive) | -0.361 (inactive) | -0.0326 (inactive) | 0.127 (inactive) | 0.289 (inactive) | -0.451 (inactive) | -0.0199 | -0.114
19 | CC(CCC(=O)OC[C@H]1O[C@H](C#Cc2ccccc2)C=C[C@@H]1Oc1ccc(C)cc1)=NOC[C@@H](C)[C@H](OCc1ccccc1)C(C)C | 0.38 | 0.513 (inactive) | 0.258 (inactive) | 0.615 (inactive) | -0.503 (inactive) | -0.222 (inactive) | 0.0786 (inactive) | -0.931 (inactive) | 0.306 | -0.227
20 | C[C@@H]1C=CCC(=O)OC[C@H](C)C(=O)N[C@@H](Cc2ccccc2)C(=O)OC1 | -0.42 | -1.13 (inactive) | 0.489 (inactive) | -2.99 (inactive) | -0.355 (inactive) | -0.868 (inactive) | 0.0826 (inactive) | -0.0419 (inactive) | 0.394 | -0.0669
21 | CC(=O)OC[C@H]1O[C@H](CC=NO[C@@H](C)c2cc(-c3c(C)cc(C)cc3C)no2)C=C[C@@H]1OC(C)=O | -0.583 | 0.493 (inactive) | -0.523 (inactive) | 0.272 (inactive) | -1.17 (inactive) | 0.142 (inactive) | 0.165 (inactive) | 0.105 (inactive) | 0.138 | -0.126
22 | O=C1C[C@@H](O)[C@@H](O)[C@@H]2[C@@H]3C(=O)N(Cc4ccccc4)C(=O)[C@@H]3CC[C@H]12 | -0.252 | -0.425 (inactive) | -0.136 (inactive) | 0.318 (inactive) | 0.188 (inactive) | -0.163 (inactive) | -0.418 (inactive) | -0.779 (inactive) | -0.14 | 0.468
23 | CC(=O)OC[C@H]1O[C@H](CCON=C(C)CCN2CCCc3nc(C)c(C)cc32)C=C[C@@H]1OC(C)=O | 0.0171 | 1.34 (inactive) | -0.102 (inactive) | 0.245 (inactive) | 0.511 (inactive) | 1.3 (inactive) | 0.565 (inactive) | 0.16 (inactive) | -0.0643 | -0.0878
24 | CC#CCOCCC=C1c2ccccc2[C@@H](OC)[C@@H]1C | 0.651 | -1.71 (inactive) | -0.725 (inactive) | -0.412 (inactive) | 0.204 (inactive) | -0.551 (inactive) | -0.158 (inactive) | 0.212 (inactive) | 0.258 | 2.61
25 | COC(=O)[C@H](C)NC(=O)CCC1CC(OC(=O)NCc2cccc3ccccc23)CC2(CCCC(COC(=O)NCCCN3CCCC3=O)O2)O1 (stereo not given in full) | 0.607 | -0.0554 (inactive) | 0.478 (inactive) | -0.104 (inactive) | 0.286 (inactive) | 0.0627 (inactive) | 0.992 (inactive) | -1.34 (inactive) | -0.0303 | -0.273
26 | COC(=O)CC=C[C@@H](C)[C@@H](C=NOC(C)CN1CCCCc2nc(C)c(C)cc21)OC (stereo not given in full) | -0.264 | -0.927 (inactive) | 0.0144 (inactive) | 0.244 (inactive) | -0.0417 (inactive) | -0.46 (inactive) | 0.324 (inactive) | 0.257 (inactive) | -0.0511 | -0.459
